According to PubChem BioAssay (NCI):
This is part of a sample that, as a whole, favours compounds with a hit. Of some 79,000 tested, about 15% had one in any assay. No stated cut-off is given here; in the data, active means growth inhibition above about 70%; inactive means the rest.

What was measured:
[1] = NCI Yeast Anticancer Drug Screen. Data for the rad50 strain (AID 155);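 further: 0% = growth of vehicle-only cultures of the same strain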; conditions: S. cerevisiae rad50 strain growth inhibition; at 50.0 µM; hits give high values
Method in brief: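 Vehicle-treated cultures provide the reference for the growth inhibition reported for compound-exposed, repair-deficient yeast.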

[2] = NCI Yeast Anticancer Drug Screen. Data for the mec2-1 strain (AID 157); conditions: S. cerevisiae mec2-1 strain, at 50.0 µM, hits give high values
Method in brief: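 Growth inhibition is read against vehicle-treated controls after compound exposure of the mec2-1 yeast strain, which is defective in DNA damage repair or cell cycle control.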

[3] = NCI Yeast Anticancer Drug Screen. Data for the sgs1 mgt1 strain (AID 161);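 further: 0% = growth of cultures given vehicle only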; conditions: S. cerevisiae sgs1 mgt1 strain, at 50.0 µM, hits give high values
Method in brief: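 Growth of a repair-deficient yeast mutant was monitored after compound treatment and expressed as inhibition relative to vehicle-treated cultures.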

[4] = NCI Yeast Anticancer Drug Screen. Data for the cln2 rad14 strain (AID 165);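 further: 0% = growth equal to vehicle treated cultures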; conditions: S. cerevisiae cln2 rad14 strain, at 50.0 µM, hits give high values
Method in brief: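 Growth inhibition, relative to vehicle-treated controls, is the read-out. The test organism is a yeast strain with defined genetic alterations, cln2 rad14.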

[5] = NCI Yeast Anticancer Drug Screen. Data for the bub3 strain (AID 167); conditions: S. cerevisiae bub3 mutant strain, at 50.0 µM, hits give high values
Method in brief: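 Mutant yeast screening strain plus compound; vehicle-treated cultures serve as the 0% inhibition reference.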

[6] = NCI Yeast Anticancer Drug Screen. Data for the mlh1 rad18 strain (AID 175); conditions: S. cerevisiae mlh1 rad18 strain growth inhibition; at 50.0 µM; hits give high values
Method in brief: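 Cells of a genetically altered yeast strain, deficient in DNA damage repair, were treated with compound. Their growth was then compared with that of vehicle-treated cultures to give inhibition.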

Measured: growth inhibition

O=C1NC(=O)C(Cc2ccco2)N1 (stereo not drawn)
inactive: [1] 10.8% | [2] 6.7% | [3] -7.85% | [4] -20.6% | [5] -35.5% | [6] -5.2%

COC(=O)CCC(N)C(=O)O (stereo not drawn)
inactive: [1] 10.2% | [2] -11.2% | [3] -7.15% | [4] -10.3% | [5] -24.9% | [6] -4.2%

CCCCCCCCC1C(CCCCCCCC(=O)OC)C2(Cl)C(Cl)=C(Cl)C1(Cl)C2(Cl)Cl (stereo not drawn)
inactive: [1] 25.6% | [2] -11.5% | [3] -1.05% | [4] 3.05% | [5] -1.2% | [6] 14.3%

CCOC(=O)Nc1cccc(Cl)c1Cl
inactive: [1] -31.1% | [2] -39.1% | [3] -22.4% | [4] 6.75% | [5] -27.9% | [6] -8%

N#CCCCCBr
inactive: [1] 12.4% | [2] 6.95% | [3] -4.2% | [4] -50.7% | [5] 15.6% | [6] 7.5%

CC(=O)NCCSSCCCCS(=O)O
inactive: [1] -19.1% | [2] -20.1% | [3] 7.85% | [4] 11.3% | [5] 6.05% | [6] -5.35%

COC1/C=C\OC2(C)Oc3c(C)c(O)c4c(O)c(c5c(c4c3C2=O)NC2(CCN(C)CC2)N=5)=NC(=O)/C(C)=C\C=C\C(C)C(O)C(C)C(O)C(C)C(OC(C)=O)C1C (stereo not drawn)
inactive: [1] 2.85% | [2] 3% | [3] -1% | [4] 10.3% | [5] 7% | [6] 3.25%

O=[N+]([O-])c1ccc(/C=C/c2cc(N(CCO)CCO)c3ccccc3n2)cc1
inactive: [1] 8.35% | [2] -1.05% | [3] -31.2% | [4] -11.1% | [5] -0.4% | [6] -2.95%

O=C(O)CCC1(c2ccccc2)CCCCC1
inactive: [1] 6.1% | [2] 13.9% | [3] 11.6% | [4] 10.2% | [5] 47.7% | [6] -0.9%

CC(C(=O)O)N(CCC#N)CCC#N (stereo not drawn)
inactive: [1] 17.8% | [2] -6.05% | [3] -0.5% | [4] 0.1% | [5] 2.35% | [6] 3.4%

C=C1OC(=O)C(N)=C1C(C)=O
inactive: [1] -2.65% | [2] 23.7% | [3] 9.05% | [4] -5.2% | [5] 3.9% | [6] 12.4%

C(=N\C(/N=C/c1ccccc1)c1ccccc1)/c1ccccc1
inactive: [1] 0.4% | [2] -4.8% | [3] -3.25% | [4] -43.8% | [5] 2.55% | [6] -6.2%

Cc1ccccc1-n1c(C)nc2cc(NCC(=O)c3ccccc3)ccc2c1=O
inactive: [1] 32.9% | [2] -9.8% | [3] -2.3% | [4] -0.5% | [5] -1.6% | [6] 4%

O=C(NC(=S)Nc1ccsc1)c1ccccc1
inactive: [1] 14.6% | [2] 0.7% | [3] 2.6% | [4] 8.85% | [5] -2.15% | [6] -6.35%

COc1cccc(C(N)=O)c1OC
inactive: [1] 3.35% | [2] 8.05% | [3] -10.9% | [4] -22.4% | [5] 11.7% | [6] -15.2%

CCN(CC)c1cccc2c1C1(O)CCC3(CC21)OCCCCO3 (stereo not drawn)
inactive: [1] -33% | [2] -21.6% | [3] -57.3% | [4] -1.65% | [5] -45% | [6] -28.9%

NCc1c(C(N)=O)ncn1Cc1ccccc1
inactive: [1] -0.95% | [2] -3.75% | [3] 5% | [4] -4.15% | [5] 7.4% | [6] -6.05%

CCOC(=O)C/C(C(=O)O)=C(\C)c1ccc2ccccc2c1
inactive: [1] -10.4% | [2] 18.1% | [3] 20.9% | [4] 1.15% | [5] -2.25% | [6] -0.85%

S=C(Nc1ccccc1)Nc1ccc(NC(=S)Nc2ccccc2)cc1
inactive: [1] 8.25% | [2] -0.25% | [3] -3.6% | [4] -4.95% | [5] -8.45% | [6] -52.2%

COc1c(-c2ccc(F)cc2)oc2c(CC(=O)O)cccc2c1=O
inactive: [1] -0.35% | [2] -19.2% | [3] -27.1% | [4] 3.2% | [5] -7.6% | [6] -26.5%

CCOC(=O)c1oc2ccc(OC)c3c2c1CCC3
inactive: [1] 2.8% | [2] -1% | [3] 6.3% | [4] 15.4% | [5] 11.6% | [6] 19.6%

O=C(/C=C/c1ccccc1)NC1C=Nc2ccc(Cl)cc2NC1=O (stereo not drawn)
inactive: [1] 39% | [2] 53.7% | [3] 38.5% | [4] 23% | [5] 28.2% | [6] 26.2%

CC(=O)OC/C=C/CN(C)C
inactive: [1] 9.3% | [2] 4.6% | [3] -7.25% | [4] 7.8% | [5] -6.2% | [6] 16.5%

COC1CCC2CC3(CCC2(C)C1O)OCCO3 (stereo not drawn)
inactive: [1] 1.25% | [2] 0.85% | [3] -1.45% | [4] -12.3% | [5] 26.1% | [6] -14.4%

O=C(NCCCOc1ccc(Cl)c(Cl)c1)NCCc1ccc(Cl)c(Cl)c1
inactive: [1] 6.65% | [2] 4.7% | [3] -3.95% | [4] -8.9% | [5] 0.95% | [6] 15.4%

CC(C)CCOC(=O)N(C)c1ccccc1
inactive: [1] 9.3% | [2] 0.2% | [3] 10.3% | [4] -17.9% | [5] -24% | [6] -9.8%

NSC(=S)NCc1ccco1
inactive: [1] 1% | [2] -2.95% | [3] 7.75% | [4] -52.1% | [5] 15.8% | [6] 13.7%

CC1(C)OCN(c2ccc(Cl)cc2)Cn2c1nc1ccccc12
inactive: [1] -6.65% | [2] 8.2% | [3] -22.8% | [4] 2.5% | [5] -25.9% | [6] -9.25%

COc1cc(C(C)c2cc3c(cc2OCCNC(=O)COc2cc4c(cc2C(C)c2cc(OC)c(OC)c(OC)c2)OCO4)OCO3)cc(OC)c1OC (stereo not drawn)
inactive: [1] -31.9% | [2] -28.6% | [3] -25.6% | [4] 4.8% | [5] -19.6% | [6] -24.9%

CN1c2ccccc2C(=O)NC12CCN(Cc1ccccc1)CC2
inactive: [1] -30.2% | [2] -16.3% | [3] -12.8% | [4] 0.75% | [5] 12.3% | [6] -21.2%

Oc1ccccc1-c1cc(-c2ccccc2)nc(NCCCCCCNc2nc(-c3ccccc3)cc(-c3ccccc3O)n2)n1
inactive: [1] 9.85% | [2] 3.9% | [3] -12.1% | [4] -24.2% | [5] -6.4% | [6] 11.2%

CCOC(=O)C1C(c2ccccc2)ON(c2ccccc2)C1c1cccc([N+](=O)[O-])c1 (stereo not drawn)
inactive: [1] 22.2% | [2] 3.9% | [3] -4.05% | [4] -11.5% | [5] 3.3% | [6] 1.65%

O=C(O)CN1C(=O)NC(C2CC2)(C2CC2)C1=O
inactive: [1] -3.15% | [2] -7.15% | [3] -12.8% | [4] -23.2% | [5] 8.85% | [6] 6.6%

c1ccc2nc3ccccc3cc2c1
inactive: [1] 2.7% | [2] 19.6% | [3] 27.1% | [4] 27.8% | [5] 3.1% | [6] 5.95%

NC(N)=NS(=O)(=O)c1ccc(N2C(=O)CC3(CCCC3)C2=O)cc1
inactive: [1] 10.8% | [2] -2.25% | [3] -16.8% | [4] 17.6% | [5] 13.4% | [6] 6.75%

CCN(CC)c1cccc(C(=O)OCCNCC(C)C)c1
inactive: [1] -9.7% | [2] 0.85% | [3] 5.05% | [4] -39.7% | [5] 49.1% | [6] 10.8%

Cc1[nH]c(=O)[nH]c(=O)c1NC=O
inactive: [1] -3.6% | [2] -28.3% | [3] -8.85% | [4] 14.6% | [5] -11.8% | [6] -27.1%

Cn1c(=O)c2nsnc2n(C)c1=O
inactive: [1] -21.1% | [2] -11% | [3] -14.2% | [4] -25.3% | [5] -3.7% | [6] 14.1%
